# Data taken from the supplement of paper PMC11001985.
# Compound: C#CCNC(=O)CCSSCCC(=O)NCCc1ccc(C=O)c(C=O)c1
# Assay: lysine labeling ratio R10:1 (500 µM / 50 µM probe), SILAC-ABPP in living cells; higher = lower intrinsic lysine reactivity toward the probe, active = 2 or less
# Conditions: HeLa; probe concentrations 500 vs 50 µM
# Summary of the method: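 With forward and reverse label swaps, light and heavy SILAC HeLa cells, alive and in PBS at room temperature, were exposed to either 500 µM or 50 µM of an alkyne-tagged lysine probe bearing a disulfide link. After mixing, lysates were clicked to biotin-azide, cut with trypsin, pulled down on neutravidin, freed with DTT, alkylated and analysed on a TIMS-TOF Pro by LC-MS/MS. The per-lysine value R is the median over forward and reverse replicates of the filtered median high-probe/low-probe MS1 peptide ratio. It is capped at 20.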
# UniProt P16422, sequence (P16422 whole entry): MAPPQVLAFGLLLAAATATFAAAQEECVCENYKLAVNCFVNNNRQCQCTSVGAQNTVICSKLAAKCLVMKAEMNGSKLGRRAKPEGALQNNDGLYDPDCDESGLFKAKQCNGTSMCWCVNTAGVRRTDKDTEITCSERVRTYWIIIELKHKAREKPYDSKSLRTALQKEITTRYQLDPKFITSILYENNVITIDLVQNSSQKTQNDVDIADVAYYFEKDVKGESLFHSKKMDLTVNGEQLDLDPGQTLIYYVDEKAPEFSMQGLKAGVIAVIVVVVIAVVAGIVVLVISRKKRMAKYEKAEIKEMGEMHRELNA
# UniProt P12429, sequence (P12429 whole entry): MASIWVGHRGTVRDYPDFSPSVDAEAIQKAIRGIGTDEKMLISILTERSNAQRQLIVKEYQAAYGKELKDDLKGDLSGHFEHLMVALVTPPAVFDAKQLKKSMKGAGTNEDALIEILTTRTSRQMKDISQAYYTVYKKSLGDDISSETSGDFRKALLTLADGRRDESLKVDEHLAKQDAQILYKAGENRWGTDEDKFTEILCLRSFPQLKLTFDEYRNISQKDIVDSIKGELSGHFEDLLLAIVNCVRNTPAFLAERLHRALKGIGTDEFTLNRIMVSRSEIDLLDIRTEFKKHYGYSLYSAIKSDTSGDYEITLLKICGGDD
# UniProt Q01082, sequence (Q01082 whole entry): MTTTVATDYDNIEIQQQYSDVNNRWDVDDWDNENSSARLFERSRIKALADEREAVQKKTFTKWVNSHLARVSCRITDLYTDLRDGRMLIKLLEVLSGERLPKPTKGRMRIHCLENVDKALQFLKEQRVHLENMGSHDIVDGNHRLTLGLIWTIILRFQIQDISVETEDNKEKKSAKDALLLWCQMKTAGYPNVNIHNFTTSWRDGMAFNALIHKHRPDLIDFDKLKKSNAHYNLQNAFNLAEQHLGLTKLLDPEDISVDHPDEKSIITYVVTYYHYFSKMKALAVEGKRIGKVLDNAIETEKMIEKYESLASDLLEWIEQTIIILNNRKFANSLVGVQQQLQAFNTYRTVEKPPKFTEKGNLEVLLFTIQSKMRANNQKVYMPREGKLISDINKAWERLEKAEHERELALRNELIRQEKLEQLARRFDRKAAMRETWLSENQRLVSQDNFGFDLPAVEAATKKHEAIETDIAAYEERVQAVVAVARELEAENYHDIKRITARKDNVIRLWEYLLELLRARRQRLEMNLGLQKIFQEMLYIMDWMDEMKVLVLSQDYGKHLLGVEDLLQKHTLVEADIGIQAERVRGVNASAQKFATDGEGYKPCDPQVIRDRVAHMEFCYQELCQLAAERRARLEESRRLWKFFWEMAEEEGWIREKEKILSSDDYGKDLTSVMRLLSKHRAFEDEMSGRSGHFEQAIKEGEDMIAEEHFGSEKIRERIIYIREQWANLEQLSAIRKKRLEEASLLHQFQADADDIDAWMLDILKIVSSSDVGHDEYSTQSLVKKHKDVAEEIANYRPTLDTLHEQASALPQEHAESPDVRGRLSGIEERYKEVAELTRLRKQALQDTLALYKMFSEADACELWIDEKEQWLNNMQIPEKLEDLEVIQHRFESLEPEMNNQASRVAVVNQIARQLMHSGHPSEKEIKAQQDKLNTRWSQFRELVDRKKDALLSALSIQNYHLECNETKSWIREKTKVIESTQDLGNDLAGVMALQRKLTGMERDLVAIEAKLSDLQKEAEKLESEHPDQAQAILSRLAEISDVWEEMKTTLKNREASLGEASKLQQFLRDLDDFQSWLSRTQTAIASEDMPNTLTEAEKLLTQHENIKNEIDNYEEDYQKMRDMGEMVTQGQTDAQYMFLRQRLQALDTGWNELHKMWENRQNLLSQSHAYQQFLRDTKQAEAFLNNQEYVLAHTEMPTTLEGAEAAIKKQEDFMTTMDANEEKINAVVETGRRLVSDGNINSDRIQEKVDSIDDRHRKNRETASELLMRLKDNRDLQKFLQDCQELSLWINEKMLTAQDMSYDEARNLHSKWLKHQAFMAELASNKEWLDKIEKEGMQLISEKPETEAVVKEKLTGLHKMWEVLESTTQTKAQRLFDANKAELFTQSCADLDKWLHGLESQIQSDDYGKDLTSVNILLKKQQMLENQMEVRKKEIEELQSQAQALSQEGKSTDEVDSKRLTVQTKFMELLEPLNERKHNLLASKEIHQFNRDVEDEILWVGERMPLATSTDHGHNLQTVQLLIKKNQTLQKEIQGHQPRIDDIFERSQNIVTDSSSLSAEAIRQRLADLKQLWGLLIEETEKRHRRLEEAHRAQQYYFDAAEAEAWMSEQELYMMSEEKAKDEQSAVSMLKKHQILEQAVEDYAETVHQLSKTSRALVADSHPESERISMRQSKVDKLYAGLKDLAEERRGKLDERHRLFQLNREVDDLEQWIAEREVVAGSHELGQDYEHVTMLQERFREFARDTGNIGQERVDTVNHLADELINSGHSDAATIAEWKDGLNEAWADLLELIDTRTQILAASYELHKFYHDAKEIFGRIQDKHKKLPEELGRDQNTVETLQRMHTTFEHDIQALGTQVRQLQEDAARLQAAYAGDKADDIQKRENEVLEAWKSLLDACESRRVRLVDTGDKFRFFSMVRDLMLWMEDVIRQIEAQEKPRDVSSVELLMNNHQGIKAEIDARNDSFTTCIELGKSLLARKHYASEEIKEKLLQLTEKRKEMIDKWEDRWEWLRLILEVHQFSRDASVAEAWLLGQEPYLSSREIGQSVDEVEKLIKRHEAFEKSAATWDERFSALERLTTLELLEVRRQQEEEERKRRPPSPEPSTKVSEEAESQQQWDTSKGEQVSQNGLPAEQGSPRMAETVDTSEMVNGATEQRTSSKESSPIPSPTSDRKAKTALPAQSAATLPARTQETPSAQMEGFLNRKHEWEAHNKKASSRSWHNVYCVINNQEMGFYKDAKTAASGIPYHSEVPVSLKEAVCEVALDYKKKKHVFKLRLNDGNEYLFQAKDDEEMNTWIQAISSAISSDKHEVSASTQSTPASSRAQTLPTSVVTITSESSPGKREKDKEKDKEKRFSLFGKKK
# UniProt P19256, sequence (P19256 whole entry): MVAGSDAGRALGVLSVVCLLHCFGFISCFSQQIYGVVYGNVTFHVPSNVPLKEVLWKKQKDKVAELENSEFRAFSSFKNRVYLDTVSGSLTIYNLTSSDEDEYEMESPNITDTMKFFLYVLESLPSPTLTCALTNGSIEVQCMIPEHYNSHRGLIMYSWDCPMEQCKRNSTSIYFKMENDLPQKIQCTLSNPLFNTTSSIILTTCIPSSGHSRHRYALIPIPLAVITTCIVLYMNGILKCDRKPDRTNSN
# UniProt P04792, sequence (P04792 whole entry): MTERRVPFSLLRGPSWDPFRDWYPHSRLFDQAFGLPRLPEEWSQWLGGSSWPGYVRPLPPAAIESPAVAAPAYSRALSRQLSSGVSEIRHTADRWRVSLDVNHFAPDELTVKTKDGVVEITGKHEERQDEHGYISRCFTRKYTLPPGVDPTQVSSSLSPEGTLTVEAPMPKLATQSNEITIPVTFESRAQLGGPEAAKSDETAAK
# UniProt O75054, sequence (O75054 whole entry): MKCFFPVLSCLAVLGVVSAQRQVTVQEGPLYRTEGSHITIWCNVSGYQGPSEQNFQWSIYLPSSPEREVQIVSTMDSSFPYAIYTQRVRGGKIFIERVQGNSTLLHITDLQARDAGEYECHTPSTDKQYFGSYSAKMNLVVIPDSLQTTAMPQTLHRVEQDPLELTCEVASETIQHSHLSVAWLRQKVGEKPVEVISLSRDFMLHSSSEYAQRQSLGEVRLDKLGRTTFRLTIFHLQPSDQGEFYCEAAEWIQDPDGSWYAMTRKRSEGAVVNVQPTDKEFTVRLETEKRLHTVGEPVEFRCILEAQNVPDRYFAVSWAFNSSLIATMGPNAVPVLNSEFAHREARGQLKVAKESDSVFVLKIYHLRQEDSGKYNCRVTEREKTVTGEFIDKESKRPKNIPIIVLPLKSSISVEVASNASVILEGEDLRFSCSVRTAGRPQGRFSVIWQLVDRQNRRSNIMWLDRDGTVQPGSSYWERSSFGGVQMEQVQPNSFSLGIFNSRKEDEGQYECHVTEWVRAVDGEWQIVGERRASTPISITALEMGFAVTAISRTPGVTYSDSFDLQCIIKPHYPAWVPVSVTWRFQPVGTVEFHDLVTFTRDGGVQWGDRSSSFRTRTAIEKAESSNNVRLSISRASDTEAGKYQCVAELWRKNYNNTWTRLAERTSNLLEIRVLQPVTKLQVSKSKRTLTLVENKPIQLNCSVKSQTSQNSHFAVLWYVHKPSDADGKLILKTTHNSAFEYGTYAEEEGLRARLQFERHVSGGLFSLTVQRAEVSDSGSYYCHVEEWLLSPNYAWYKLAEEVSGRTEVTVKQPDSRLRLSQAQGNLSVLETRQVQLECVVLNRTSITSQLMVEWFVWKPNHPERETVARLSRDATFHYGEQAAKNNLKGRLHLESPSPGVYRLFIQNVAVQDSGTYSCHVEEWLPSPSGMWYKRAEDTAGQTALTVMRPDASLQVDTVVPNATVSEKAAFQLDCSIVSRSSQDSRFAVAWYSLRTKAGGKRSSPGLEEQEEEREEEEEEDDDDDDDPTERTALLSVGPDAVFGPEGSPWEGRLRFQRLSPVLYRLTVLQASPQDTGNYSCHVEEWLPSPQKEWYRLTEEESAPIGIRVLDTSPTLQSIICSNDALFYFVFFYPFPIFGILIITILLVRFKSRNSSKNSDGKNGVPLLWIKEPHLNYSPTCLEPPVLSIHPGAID
# UniProt P25788, sequence (P25788 whole entry): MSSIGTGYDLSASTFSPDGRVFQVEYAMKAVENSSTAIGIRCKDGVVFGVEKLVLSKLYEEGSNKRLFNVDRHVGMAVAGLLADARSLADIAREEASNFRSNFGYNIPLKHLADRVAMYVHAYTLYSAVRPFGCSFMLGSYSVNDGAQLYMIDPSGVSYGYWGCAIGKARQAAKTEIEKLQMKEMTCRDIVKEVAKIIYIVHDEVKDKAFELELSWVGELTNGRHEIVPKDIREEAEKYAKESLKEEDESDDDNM
# UniProt P37108, sequence (P37108 whole entry): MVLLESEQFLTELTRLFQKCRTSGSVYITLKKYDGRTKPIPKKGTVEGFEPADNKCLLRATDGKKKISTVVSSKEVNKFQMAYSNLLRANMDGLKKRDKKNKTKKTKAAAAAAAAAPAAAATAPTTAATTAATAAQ
row,Target,lysine labeling ratio R10:1
1,ANXA3 (lysine site: K263) (UniProt P12429),1.92 (active)
2,SPTBN1 (lysine site: K997) (UniProt Q01082),2.87 (inactive)
3,UniProt P61978 (lysine site: K219),0.79 (active)
4,UniProt Q15800 (lysine site: K284),1.82 (active)
5,HSPB1 (lysine site: K123) (UniProt P04792),2.35 (inactive)
6,NEGR1 (lysine site: K98) (UniProt Q7Z3B1),5.29 (inactive)
7,EPCAM (lysine site: K129) (UniProt P16422),6.18 (inactive)
8,SRP14 (lysine site: K55) (UniProt P37108),1.02 (active)
9,EZR (lysine site: K523) (UniProt P15311),1.87 (active)
10,MYH9 (lysine site: K1246) (UniProt P35579),0.944 (active)
11,FAT1 (lysine site: K369) (UniProt Q14517),1.01 (active)
12,MCAM (lysine site: K119) (UniProt P43121),11.1 (inactive)
13,AGRN (lysine site: K1708) (UniProt O00468),2.99 (inactive)
14,IGF1R (lysine site: K887) (UniProt P08069),3.44 (inactive)
15,HSPA9 (lysine site: K567) (UniProt P38646),2.96 (inactive)
16,UniProt Q15149 (lysine site: K2142),3.4 (inactive)
17,ATP1B1 (lysine site: K216) (UniProt P05026),4.23 (inactive)
18,CD58 (lysine site: K78) (UniProt P19256),8.22 (inactive)
19,CACYBP (lysine site: K19) (UniProt Q9HB71),7.06 (inactive)
20,UniProt Q29980 (lysine site: K190),1.17 (active)
21,IGSF3 (lysine site: K884) (UniProt O75054),4.12 (inactive)
22,PPIA (lysine site: K133) (UniProt P62937),2.46 (inactive)
23,PSMA3 (lysine site: K65) (UniProt P25788),1.97 (active)
